Experimental data published in PubChem BioAssay AID588827 (Broad Institute, 2011).
Screen size: about 2,400 compounds; about 20 (0.8%) were called active. About 19% were inconclusive and are not listed.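 Rule for the calls: active = fitted half-maximal concentration for signal decrease at or below twice the top tested dose, in every repeat run; inconclusive = repeat runs disagree, or flat partial inhibition, or poor fit; inactive = all runs flat, wrong-direction or potency beyond limit.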 Not all results are given here. Potency and affinity values are given separately.

Experiment: decrease of heat-induced HSF-1 GFP reporter, dose response, NIH3T3 R4 cells, GFP/RFP, cherry-pick, set 4 (AID 588827)
Conditions: NIH3T3 R4 HSF-1 GFP reporter, heat shock, 48 h; series mostly up to 19.5 µM

outcome, inactive:
Nc1ncnc2oc(-c3ccco3)c(-c3ccco3)c12
CCN1CC2([N+](=O)[O-])C=CC(=O)C([N+](=O)[O-])(C1)C2CC(=O)c1ccccc1 (centres undefined)
CCOC(=O)c1c(N)sc2c(O)c(Br)ccc12
Cc1[nH]c2ccccc2c1/C=C/c1nc2ccccc2c(=O)n1-c1cccc([N+](=O)[O-])c1
O=C(c1ccc([N+](=O)[O-])s1)N1CCN(c2cccc(Cl)c2)CC1
O=C(O)c1cccc(COc2ccc3c(c2)CCC3)c1
CC(C)c1ccc(-c2nc3ccccc3s2)cc1
CC1=Nc2ccc(C)c3nc(C)cc(c23)N1c1ccc(C)cc1
N#Cc1cc2c(nc1SCC(=O)N1CCOCC1)CCCCC2
COc1ccc(/C=C/C(=O)Oc2ccc(/C=N/NC(=O)COc3c(C)cccc3C)cc2)cc1
CCN(c1ccccc1)S(=O)(=O)c1cnc[nH]1
COc1ccccc1N=Nc1ccc(O)c2ncccc12
COc1cccc(NC(=O)Nc2nnc(Cc3ccccc3F)s2)c1
COc1ccccc1C(=O)NCCC(=O)NNC(=O)Cn1ccc(C(F)(F)F)n1
Nc1nc(Cl)nc2ccc(Br)cc12
CCN1CCN(/C=N/c2nc3c(s2)CCCC3)CC1
Cn1c(=O)c2c(nc(Oc3cccc(O)c3)n2C)n(C)c1=O
Cc1ccc(NC(=O)CCN2C(=O)C3CCCCC3C2=O)cc1[N+](=O)[O-] (centres undefined)
O=C(CCCCCn1c(=S)[nH]c2cc3c(cc2c1=O)OCO3)N1CCN(C(=O)c2ccco2)CC1
CCCCOc1ccc(N=Cc2ccc[nH]2)cc1
CCOc1ccc(-c2nc(CSCC(=O)N3CCN(c4cccc(OC)c4)CC3)c(C)o2)cc1
O=C(NCCN1CCCCC1)Nc1ccccc1Cl
CCC1CCCCN1CCCNC(=O)CSc1nc2nc(C)c(Cc3ccc(C)cc3)c(C)n2n1 (centres undefined)
O=C(Nc1ccc2c(c1)ncn2C1CCCCC1)c1ccco1
CC(C)(C)c1ccc(C(=O)NC(=S)Nc2nc3c(s2)CCCC3)cc1
N#Cc1nc(-c2ccco2)oc1N1CCN(Cc2ccccc2)CC1
COc1ccc(S(=O)(=O)/C(C#N)=C/Nc2cccc(OC)c2)cc1
CCCC[C@@H]1C[C@H]1[C@@H](NC(=O)c1ccco1)c1ccc(Cl)cc1
Cc1ccc(C(=O)Nc2cccc(C(F)(F)F)c2)cc1NC(=O)c1ccno1
Fc1ccc(CO/N=C/C2=C(Cl)c3ccccc3CC2)cc1
COc1ccc(-n2c(C)c(C(C)=O)c(C(C)=O)c2C)cc1
CSc1ncccc1C(=O)N1CCCC(N2CCN(c3ccccc3F)CC2)C1 (centres undefined)
CC(=O)N/C(=N\c1nc(C)cc(C)n1)Nc1ccc2ccccc2c1
Cc1ccc(/C=C(\NC(=O)c2ccccc2)C(=O)N2CCCC2C(=O)O)cc1 (centres undefined)
COc1ccc(NC(=S)Nc2ccc(C)c(S(=O)(=O)N3CCCCC3)c2)cc1
Oc1ccccc1CNc1ccc(OC(F)(F)F)cc1
CCOc1c2ccc(C(=O)NCc3ccccc3OC)cc2nn1CC
CC(O/N=C\c1ccccc1O)C(=O)Nc1ccccc1C(=O)N1CCOCC1 (centres undefined)
COc1cccc(N(C(=O)c2cccs2)c2nc3ccccc3s2)c1
CCOc1cc(C#N)c(NC(=O)c2cccnc2Cl)cc1OCC
C=CCSc1nc2ccccc2n1C(=O)/C=C/c1cc(OC)c(OC)c(OC)c1
O=C(Nc1ccc(N2CCCCC2)cc1)c1ccccn1
Cc1cc(C)c(N=C2SCC(=O)N2Cc2ccco2)c(C)c1
O=C(NC(=O)c1cccc(F)c1)OC[C@@H]1CCCN2CCCC[C@H]12
CCCCN(C(=O)COc1ccc(C)cc1OC)c1c(N)n(CCC)c(=O)[nH]c1=O
Cc1cc(C)c2c(c1)/C(=N/NS(=O)(=O)c1ccc(Br)cc1)CCC2
Cc1ccc(N(C)C(=O)CN(C)S(=O)(=O)c2ccc3c(c2)n(C)c(=O)c(=O)n3C)cc1
CCC(=O)Nc1cc2nn(-c3ccc(C)cc3)nc2cc1C
O=C1C(Cc2ccccc2)Nc2ncnc(N3CCN(c4ccccc4)CC3)c2N1Cc1ccccc1 (centres undefined)
O=C(CSC(=S)N1CCCCC1)Nc1ncc2c(n1)CCCC2=O
N#Cc1c(SCC(=O)Nc2nccs2)nc2c(c1-c1ccco1)CCCC2
CCN1C(=O)[C@H]2[C@@H](c3ccc(C)cc3)N3C(=O)N(c4ccc(C)cc4)C(=O)[C@@]3(C)[C@H]2C1=O
CC(C)Cc1csc(NC(=O)c2ccc(F)cc2)c1C(=O)O
CCOC(=O)c1ccc(NC(=S)NC(=O)C2CCCC2)cc1
CCOC(=O)c1ccc(Nc2ncnc3nc[nH]c23)cc1
COc1ccc(C(=O)N2CCN=C2SCc2cccnc2)cc1OC
COc1ccc(NC(C)=O)cc1NC(=O)CN1CCN(CC(=O)Nc2ccccc2Cl)CC1
CC1(C)CC(=O)C2=C(C1)N(Cc1ccccc1)C(=O)C2(NC(=O)C(C)(C)C)C(F)(F)F (centres undefined)
Cc1ccc(C(=O)CSc2cnc3ccccc3n2)cc1C
C/C(=N\NC1=NCCN1)c1ccc(N)c([N+](=O)[O-])c1
Cc1ccc(OCC(=O)Nc2ccccc2C(=O)N2CCCCC2)cc1
CCN(CC)S(=O)(=O)c1cccc(NC(=O)CCNC(=O)NC23CC4CC(CC(C4)C2)C3)c1
Cc1cccc(CS(=O)(=O)Cc2ccc(C(=O)NCc3cccs3)o2)c1
CC(C)OCCCn1c(NN)nc2ccccc2c1=O
COc1nc(N)c(C#N)c(-c2ccc(N(C)CCC#N)cc2)c1C#N
CCCSc1nnc(CNS(=O)(=O)c2ccc(C)cc2)n1C
Cc1ccc(CSCC(=O)N(C)CC(=O)Nc2ccc(C)cc2)cc1
COc1ccc(O)c(-c2c(-c3ccc(Cl)cc3)n[nH]c2C)c1
COc1ccc(NCc2nnc(SCC(=O)Nc3cc(C(F)(F)F)ccc3Cl)o2)cc1
